Assay results published in PubChem BioAssay AID1159580 (chemical genetic matrix, 2015).
The campaign covered roughly 5,500 compounds. About 2,000 (36%) were called active. Another 18% or so got no clear call; they are omitted. Cut-off read from the data, not from the text of the source: active = normalized growth mostly below about 0.91 (no sharp cut-off); inconclusive = no clear call, values can overlap the other calls; inactive = mostly above about 0.92. This is one part of the list.

Test: chemical genetic growth profiling, strain panel (AID 1159580);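 note: tested at 20 µM; growth read once vehicle control cultures reached saturation at 30 °C; 1 = growth at the plate median or of vehicle wells; lower values mean less growth of the strain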
Conditions: S. cerevisiae deletion strains, growth OD

Measured: normalized growth

Cc1ccc(/C=C2\CSc3ccc(F)cc3C2=O)cc1
inactive: locus YAR019C, strain CDC15, hits give low values 0.942 | locus YBL105C, strain PKC1, hits give low values 0.955 | locus YBR135W, strain CKS1, hits give low values 0.953 | locus YBR136W, strain MEC1, hits give low values 0.953 | locus YBR160W, strain CDC28, hits give low values 0.959 | locus YDL017W, strain CDC7, hits give low values 0.958 | locus YDL028C, strain MPS1, hits give low values 0.932 | locus YDL101C, strain DUN1, hits give low values 0.971 | locus YDL108W, strain KIN28, hits give low values 0.93 | locus YDL132W, strain cdc53, hits give low values 0.937 | locus YDL214C, strain PRR2, hits give low values 0.892 | locus YDR052C, strain DBF4, hits give low values 0.972 | locus YDR054C, strain cdc34, hits give low values 0.94 | locus YDR226W, strain ADK1, hits give low values 0.952 | locus YDR477W, strain SNF1, hits give low values 0.892 | locus YER123W, strain YCK3, hits give low values 0.864 | locus YER133W, strain GLC7, hits give low values 0.902 | locus YFL009W, strain cdc4, hits give low values 0.904 | locus YFL029C, strain CAK1, hits give low values 0.946 | locus YFR003C, strain YPI1, hits give low values 0.954 | locus YFR019W, strain FAB1, hits give low values 0.934 | locus YFR028C, strain CDC14, hits give low values 0.935 | locus YGR040W, strain KSS1, hits give low values 0.889 | locus YGR052W, strain FMP48, hits give low values 0.91 | locus YGR092W, strain DBF2, hits give low values 0.86 | locus YHR079C, strain IRE1, hits give low values 0.856 | locus YHR082C, strain KSP1, hits give low values 0.915 | locus YHR205W, strain SCH9, hits give low values 0.845 | locus YIL147C, strain SLN1, hits give low values 0.953 | locus YJL095W, strain BCK1, hits give low values 0.859 | locus YJL128C, strain PBS2, hits give low values 0.888 | locus YJL157C, strain FAR1, hits give low values 0.906 | locus YJR016C, strain ILV3, hits give low values 0.956 | locus YJR066W, strain TOR1 (second series), hits give low values 0.869 | locus YJR066W, strain TOR1, hits give low values 0.862 | locus YKL048C, strain ELM1, hits give low values 0.92 | locus YKL067W, strain YNK1, hits give low values 0.885 | locus YKL101W, strain HSL1, hits give low values 0.895 | locus YKL193C, strain SDS22, hits give low values 0.938 | locus YKL203C, strain TOR2, hits give low values 0.985 | locus YLR133W, strain CKI1, hits give low values 0.915 | locus YLR403W, strain SFP1, hits give low values 0.898 | locus YML070W, strain DAK1, hits give low values 0.882 | locus YMR001C, strain CDC5, hits give low values 0.944 | locus YMR205C, strain PFK2 (second series), hits give low values 0.911 | locus YMR277W, strain FCP1, hits give low values 0.923 | locus YNL006W, strain LST8, hits give low values 0.952 | locus YNL020C, strain ARK1, hits give low values 0.915 | locus YNL161W, strain CBK1, hits give low values 0.955 | locus YNL183C, strain NPR1, hits give low values 0.903 | locus YNL207W, strain RIO2, hits give low values 0.945 | locus YNL222W, strain SSU72, hits give low values 0.937 | locus YNL307C, strain MCK1 (second series), hits give low values 0.85 | locus YOL078W, strain AVO1, hits give low values 0.945 | locus YOL136C, strain PFK27, hits give low values 0.881 | locus YOR061W, strain CKA2, hits give low values 0.887 | locus YOR119C, strain RIO1, hits give low values 0.932 | locus YOR231W, strain MKK1, hits give low values 0.835 | locus YOR329C, strain SCD5, hits give low values 0.956 | locus YPL031C, strain PHO85, hits give low values 0.896 | locus YPL153C, strain RAD53, hits give low values 0.888 | locus YPL204W, strain HRR25, hits give low values 0.876 | locus YPL209C, strain IPL1, hits give low values 0.952 | locus YPR025C, strain CCL1, hits give low values 0.958 | locus YPR106W, strain ISR1, hits give low values 0.952 | locus YPR111W, strain DBF20, hits give low values 0.916 | strain NNK1, hits give low values 0.946 | strain TSCII, hits give low values 0.942
active: locus YHR030C, strain SLT2, hits give low values 0.706 | locus YLR113W, strain HOG1, hits give low values 0.697 | locus YPL256C, strain CLN2, hits give low values 0.831
